Common to all, as to assay: qHTS profiling for inhibitors of Plasmodium falciparum proliferation (AID 504749); further: nearly all actives have a fitted effect of over 60% in size
Conditions in all cases: P. falciparum in erythrocytes, SYBR Green DNA, 72 h; series mostly up to 28.7 µM
(In general: Quantitative high-throughput screening tests each substance at several concentrations.)

One assay deals with C2A. In short, it runs like this: (§1)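 P. falciparum-infected erythrocytes (0.3% parasitemia, 2.5% hematocrit final) were exposed to compounds for 72 h at 37 C in 5% CO2, then lysed with SYBR Green buffer overnight at room temperature; parasite DNA fluorescence was normalized to artemisinin and DMSO controls.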
The subject of a further assay is CP185. In short, it runs like this:
as §1

A further assay concerns CP191. In short, it runs like this: as §1
The test system of a further assay is CP211. In short, it runs like this: as §1
A further assay concerns CP217. In short, it runs like this:
as §1

A further assay concerns CP237. Summed up:
as §1

The subject of a further assay is CP238. In short, it runs like this:
as §1

The test system of a further assay is CP250. In short, it runs like this: as §1
Another assay concerns CP252. In short, it runs like this: as §1
The next assay has as its system CP256. In short, it runs like this: as §1
The next assay concerns CP265. In short, it runs like this: as §1
Another assay deals with CP329. In short, it runs like this: as §1
The next assay concerns DIV30. In short, it runs like this: as §1
The test system of another assay is ECU. In short, it runs like this:
as §1

The test system of the next assay is HB3. Summed up: as §1
A further assay has as its system N140. In short, it runs like this: as §1
Another assay has as its system P93_24. Summed up: as §1
The next assay has as its system PC15. Summed up:
as §1

For the next assay, the system named is PC26. In short, it runs like this:
as §1

A further assay concerns SC27B. In short, it runs like this: as §1

The structures appear in SMILES notation. Inconclusive results are not listed. The source made the active and inactive calls. The call rests on the fitted dose curve; in most records, active means well fitted inhibition curve with a large enough effect; inconclusive means small, poorly fitted or top-dose-only effect; inactive means flat fitted curve, though single readings scatter.

Our source for the Potency values is PubChem BioAssay (NCATS).
Potency means the concentration at half of the fitted maximal effect.

Regarding `O=C(O)[C@@H](O)[C@@H](O)[C@H](O)C(=O)CO`, the Potency entry in the assay with C2A, with CP185, with CP191, in the assay with CP211, in the assay on CP217 and in the assay on CP237 was “inactive” each time. Also, the Potency result with CP238, in the assay with CP250, in the assay on CP252, with CP256, with CP265 and in the assay on CP329 was “inactive” in each case. Besides, the Potency entry with DIV30, with ECU, with HB3, with N140, in the assay on P93_24 and with PC15 was “inactive” throughout. Moreover, the Potency result in the assay with PC26 and in the assay on SC27B was “inactive” throughout.

For the compound `CC1(C)S[C@@H]2[C@H](NC(=O)Cc3ccccc3)C(=O)N2[C@@H]1C(=O)O`, the Potency entry with C2A, in the assay on CP185, with CP191, with CP211, in the assay on CP217 and in the assay on CP237 was “inactive” each time. The Potency entry in the assay on CP238, in the assay with CP250, in the assay with CP252, in the assay on CP256, in the assay with CP265 and in the assay on CP329 was “inactive” each time. For the same compound, the Potency entry with DIV30, with ECU, with HB3, in the assay on N140, with P93_24 and with PC15 was “inactive” each time. For the same compound, the Potency entry in the assay on PC26 and in the assay on SC27B was “inactive” throughout.

For the compound `CC(C)(C)c1ccc(CN2CCN([C@H](c3ccccc3)c3ccc(Cl)cc3)CC2)cc1`, the Potency was 10 µM (active) in the assay with C2A; 10 µM (active) in the assay on CP185; 10 µM (active) with CP191; 8.91 µM (active) in the assay on CP217; 7.94 µM (active) in the assay with CP237; 8.91 µM (active) in the assay with CP238. For the same compound, the Potency with CP250 was 8.91 µM (active); in the assay with CP252, 11.2 µM (active); in the assay with CP256, 10 µM (active); in the assay with CP265 it was 12.6 µM (active); in the assay with ECU it was 10 µM (active); in the assay with HB3, 8.91 µM (active). Besides, the Potency was 7.08 µM (active) in the assay with N140, 11.2 µM (active) with P93_24, 11.2 µM (active) in the assay on PC15 and 10 µM (active) with SC27B. For the same compound, the Potency result in the assay with CP211, with CP329, with DIV30 and in the assay with PC26 was “inactive” in each case.

Take `Cc1onc(-c2c(F)cccc2Cl)c1C(=O)N[C@@H]1C(=O)N2[C@H]1SC(C)(C)[C@H]2C(=O)O`: the Potency result in the assay on C2A, with CP185, in the assay on CP191, in the assay with CP211, in the assay on CP217 and with CP237 was “inactive” in each case. Besides, the Potency result in the assay with CP238, in the assay on CP250, with CP252, in the assay on CP256, in the assay on CP265 and in the assay on CP329 was “inactive” in each case. The Potency result with DIV30, in the assay with ECU, in the assay with HB3, with N140, in the assay on P93_24 and in the assay on PC15 was “inactive” throughout. Also, the Potency entry in the assay with PC26 and in the assay with SC27B was “inactive” in each case.

In the case of `C[C@H](CCC(=O)O)[C@H]1CC[C@@H]2[C@H]3[C@@H](C[C@@H](O)[C@]21C)[C@]1(C)CC[C@H](O)C[C@@H]1C[C@@H]3O`, the Potency entry in the assay with C2A, in the assay on CP185, with CP191, in the assay on CP211, in the assay with CP217 and in the assay on CP237 was “inactive” each time. Also, the Potency entry in the assay on CP238, with CP250, with CP252, with CP256, in the assay with CP265 and with CP329 was “inactive” each time. The Potency result in the assay with DIV30, in the assay with ECU, with HB3, in the assay on N140, with P93_24 and in the assay with PC15 was “inactive” throughout. The Potency result with PC26 and with SC27B was “inactive” in each case.
